Experimental data reported in PubChem BioAssay AID1159580 (chemical genetic matrix, 2015).
Where “and” joins values, the source holds several entries; their conditions need not be identical. Identical values can stand only once. About 2,000 (36%) of roughly 5,500 compounds were called active. Inconclusive results (about 18%) are left out. No stated cut-off is given here; in the data, active means normalized growth mostly below about 0.91 (no sharp cut-off); inconclusive means no clear call, values can overlap the other calls; inactive means mostly above about 0.92. Some of the results follow.

Test: chemical genetic growth profiling, strain panel (AID 1159580);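 further: tested at 20 µM; growth read once vehicle control cultures reached saturation at 30 °C; 1 = growth at the plate median or of vehicle wells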
Conditions: S. cerevisiae deletion strains, growth OD

Measured: normalized growth

Cc1cc(O)cc(C)c1Cl
inactive: locus YAL021C, strain ccr4, stronger effect = lower value 0.918 | locus YAL030W, strain snc1, stronger effect = lower value 0.961 | locus YBR021W, strain FUR4, stronger effect = lower value 1.04 | locus YBR171W, strain sec66, stronger effect = lower value 0.912 | locus YBR229C, strain ROT2, stronger effect = lower value 0.993 | locus YBR231C, strain swc5, stronger effect = lower value 0.945 | locus YCL029C, strain bik1, stronger effect = lower value 0.981 | locus YCL069W, strain vba3, stronger effect = lower value 0.929 | locus YDL005C, strain med2, stronger effect = lower value 1.02 | locus YDL035C, strain GPR1, stronger effect = lower value 0.942 | locus YDL040C, strain nat1, stronger effect = lower value 0.968 | locus YDL074C, strain BRE1, stronger effect = lower value 0.968 | locus YDL101C, strain DUN1, stronger effect = lower value 1.01 | locus YDL185W, strain tfp1, stronger effect = lower value 0.988 | locus YDL192W, strain arf1, stronger effect = lower value 1.02 | locus YDR001C, strain nth1, stronger effect = lower value 0.951 | locus YDR069C, strain doa4, stronger effect = lower value 0.992 | locus YDR101C, strain arx1, stronger effect = lower value 0.928 | locus YDR150W, strain NUM1, stronger effect = lower value 0.998 | locus YDR162C, strain NBP2, stronger effect = lower value 0.957 | locus YDR297W, strain sur2, stronger effect = lower value 0.968 | locus YDR318W, strain mcm21, stronger effect = lower value 0.981 | locus YDR334W, strain swr1, stronger effect = lower value 0.957 | locus YDR388W, stronger effect = lower value 1 | locus YDR502C, strain sam2, stronger effect = lower value 0.949 | locus YEL003W, strain gim4, stronger effect = lower value 0.965 | locus YEL037C, strain rad23, stronger effect = lower value 0.953 | locus YEL061C, strain CIN8, stronger effect = lower value 0.988 | locus YER110C, stronger effect = lower value 1 | locus YER155C, strain BEM2, stronger effect = lower value 0.992 | locus YER167W, strain BCK2, stronger effect = lower value 0.975 | locus YFR010W, strain ubp6, stronger effect = lower value 0.93 | locus YGL086W, strain mad1, stronger effect = lower value 0.945 | locus YGL167C, strain pmr1, stronger effect = lower value 0.999 | locus YGL173C, strain kem1, stronger effect = lower value 0.927 | locus YGL227W, strain vid30, stronger effect = lower value 0.949 | locus YGL240W, strain doc1, stronger effect = lower value 0.978 | locus YGL248W, strain PDE1, stronger effect = lower value 0.999 | locus YGR078C, strain PAC10, stronger effect = lower value 0.974 | locus YGR135W, strain pre9, stronger effect = lower value 0.994 | locus YGR252W, strain gcn5, stronger effect = lower value 0.979 | locus YHR013C, strain ard1, stronger effect = lower value 0.97 | locus YHR030C, strain SLT2, stronger effect = lower value 0.995 and 0.921 | locus YHR079C, strain IRE1 (second series), stronger effect = lower value 0.996 | locus YHR079C, strain IRE1, stronger effect = lower value 0.929 | locus YHR094C, strain hxt1, stronger effect = lower value 1 | locus YHR129C, strain ARP1, stronger effect = lower value 0.998 | locus YHR200W, strain rpn10, stronger effect = lower value 0.984 | locus YIL066C, strain RNR3, stronger effect = lower value 0.981 | locus YIL073C, strain SPO22, stronger effect = lower value 1.04 | locus YIL125W, strain kgd1, stronger effect = lower value 0.993 | locus YIR030C, strain dcg1, stronger effect = lower value 0.998 | locus YJL092W, strain hpr5, stronger effect = lower value 0.923 | locus YJL095W, strain BCK1 (second series), stronger effect = lower value 0.951 | locus YJL095W, strain BCK1, stronger effect = lower value 0.986 and 0.94 | locus YJL115W, strain asf1, stronger effect = lower value 0.997 | locus YJL129C, strain trk1, stronger effect = lower value 0.899 | locus YJL134W, strain LCB3, stronger effect = lower value 0.998 | locus YJL154C, strain vps35, stronger effect = lower value 0.96 | locus YJL168C, strain set2, stronger effect = lower value 1 | locus YJL187C, strain SWE1 (second series), stronger effect = lower value 1 | locus YJR043C, strain POL32, stronger effect = lower value 0.96 | locus YJR066W, strain TOR1, stronger effect = lower value 0.955
active: locus YAL026C, strain drs2, stronger effect = lower value 0.831 | locus YBL061C, strain skt5, stronger effect = lower value 0.914 | locus YBR009C, strain hhf1, stronger effect = lower value 0.873 | locus YBR023C, strain chs3, stronger effect = lower value 0.899 | locus YBR279W, strain paf1, stronger effect = lower value 0.899 | locus YCL011C, strain gbp2, stronger effect = lower value 0.906 | locus YCL016C, strain dcc1, stronger effect = lower value 0.892 | locus YCL061C, strain MRC1, stronger effect = lower value 0.916 | locus YCR088W, strain abp1, stronger effect = lower value 0.891 | locus YDR137W, strain rgp1, stronger effect = lower value 0.41 | locus YDR159W, strain sac3, stronger effect = lower value 0.588 | locus YDR195W, strain ref2 1.35 [resistant] | locus YDR335W, strain msn5, stronger effect = lower value 0.898 | locus YDR392W, strain spt3, stronger effect = lower value 0.653 | locus YEL061C, strain CIN8 (second series), stronger effect = lower value 0.898 | locus YER015W, strain faa2, stronger effect = lower value 0.839 | locus YER016W, strain bim1, stronger effect = lower value 0.874 | locus YER111C, strain swi4, stronger effect = lower value 0.905 | locus YER155C, strain BEM2 (second series), stronger effect = lower value 0.603 | locus YGL078C, strain dbp3, stronger effect = lower value 0.919 | locus YGL253W, strain hxk2, stronger effect = lower value 0.895 | locus YHR027C, strain rpn1, stronger effect = lower value 0.838 | locus YHR142W, strain chs7, stronger effect = lower value 0.77 | locus YJL164C, strain tpk1, stronger effect = lower value 0.887 | locus YJL166W, strain qcr8, stronger effect = lower value 0.849
